Data from PubChem BioAssay AID1259343 (VanderVen Lab, College of Veterinary Medicine, Cornell …, 2017).
Out of some 6,200 compounds screened, about 2,900 (47%) were called active. So high a share suggests a set chosen from earlier hits. This is one part of the list. A number with no mark means an inactive call. Rule as the data show it: active = inhibition above about 50%; inactive = the rest.

Assay: Mycobacterium tuberculosis growth inhibition, primary screen (AID 1259343)
Settings: inhibition: at 10 µM, stronger effect = higher value; outcome: 10 uM
For `Cc1cccc(C)c1OC1CN(C(=O)C(=O)c2ccco2)C1`, the inhibition was 45.6%. Work on `COc1ccc(NC(=S)Nc2ccc(OC(F)F)cc2)cn1` yielded an inhibition of 36.5%. `CN(C)S(=O)(=O)c1ccc(COc2cccc(Cl)c2)o1` showed an inhibition of 49.6%. In the case of `COc1cccc(-c2noc(CSc3ncnc4sccc34)n2)c1`, the inhibition is reported as 98.8% (active). Work on `Cc1ccc2c(c1)C1CN(C)CCC1N2C(=O)NCC1CCCC1` (configuration not stated) yielded an inhibition of 45.5%. For `CCc1c(C)nc(-n2nc(C)cc2NC(=O)c2ccccc2C(F)(F)F)[nH]c1=O`, the inhibition was 101% (active). For `O=c1ccc(-c2ccc(F)cc2)nn1Cc1ccccc1F`, the inhibition was 33.9%. With `Cc1nc(CCNC(=O)c2cc(COc3ccc4c(c3)CCCC4)on2)sc1C` the inhibition was 67.7% (active). In the case of `O=C(CC1CCCC1)NCCCNC(=O)CC1CCCC1`, the inhibition is reported as 7.09%. In the case of `CC1NC(=S)N(CCc2nc(C(C)(C)C)cs2)C1=O` (configuration not stated), the inhibition is reported as 12.2%. Compound `Cc1cc(=O)[nH]c(=S)[nH]1` has an inhibition of 0.31%. In the case of `N=c1oc2c([N+](=O)[O-])cc(Cl)cc2cc1-c1nc2ccccc2s1`, the inhibition is reported as -34.4%. For `Cc1cccc(C(=O)NCCn2ncccc2=O)c1`, the inhibition was 97.8% (active). In the case of `O=C(NCCc1ccc(F)cc1)c1ccc(-c2ccc3c(c2)OCO3)s1`, the inhibition is reported as 66.8% (active). `COc1cccc(CNc2nccn(-c3cccc(Cl)c3)c2=O)c1` showed an inhibition of 13.4%. In the case of `Cc1cccc(-c2nc3c(NCc4cccc(N(C)C)c4)nccc3[nH]2)c1`, the inhibition is reported as 76.8% (active). For `COc1ccc(/C=C/CN2CCN(c3cc(-n4cccn4)ncn3)CC2)cc1`, the inhibition was 89.8% (active). In the case of `Cn1nc([N+](=O)[O-])nc1Oc1ccc(Br)cc1`, the inhibition is reported as 68.9% (active). With `Cc1cc(=O)n2[nH]c(C(F)(F)F)c(-c3ccc(Cl)cc3)c2n1` the inhibition was 61.6% (active). In the case of `CC(=NNC(N)=S)c1ccc(C)cc1`, the inhibition is reported as 76.6% (active). In the case of `CC(C)Oc1ccc(Nc2nccc3[nH]c(-c4ccccc4)cc23)cc1`, the inhibition is reported as 92.6% (active). For `CN(C)CC/C=C1\c2ccccc2Sc2ccc(Cl)cc21`, the inhibition was 90.1% (active). `COc1ccc(C2=NOC(CNCc3cccc(C(F)(F)F)c3)C2)cc1` (configuration not stated) gave an inhibition of 43.6%. For `Cc1ccc(OCC(=O)Nc2cc(-c3ccco3)nn2-c2nc(C)c(C)c(=O)[nH]2)cc1`, the inhibition was 101% (active). With `CC(C)c1nnc(NC(=O)c2cccc(I)c2)s1` the inhibition was 90.6% (active). Work on `Cc1cccn2c(NC(C)(C)CC(C)(C)C)c(-c3cccc(OC(=O)c4cccc5ccccc45)c3)nc12` yielded an inhibition of 9.87%. Work on `CCC(=O)Nc1c(-c2cc(C)cc(C)c2)nc2cc(C)ccn12` yielded an inhibition of 5.69%. For `O=S(=O)(Nc1cc(Cl)cc(Cl)c1)c1cc(Cl)ccc1Cl`, the inhibition was 56.9% (active). Work on `Cc1ccc(S(=O)(=O)NC(c2cccs2)C2CC2)cc1C` (configuration not stated) yielded an inhibition of 37.1%. For `CC(C)n1cc(CN2CCC(C(=O)Nc3cccc(-c4cccc(Cl)c4)c3)CC2)cn1`, the inhibition was 46.3%. In the case of `CS(=O)(=O)c1ccc(CCNc2ccc(Cl)c(C#N)n2)cc1`, the inhibition is reported as 24.5%. Work on `CSc1ccccc1NS(=O)(=O)c1ccc2ccccc2c1` yielded an inhibition of 11.2%. For `O=C(CNC(=O)c1cccc(F)c1)N=Nc1c(O)n(CCc2ccccc2)c2ccccc12`, the inhibition was -16.1%. For `Cc1cccc(OCCCn2c(=O)oc3ccccc32)c1`, the inhibition was -23.7%. `Cc1nc(C2(NC(=O)c3ccc4c(c3)OCCCO4)CCCCC2)no1` gave an inhibition of 5.32%. Work on `CC(C)c1cc(=O)[nH]c(-n2nc(-c3cccs3)cc2NC(=O)Cc2ccc(F)cc2)n1` yielded an inhibition of 6.65%. `CCCc1cc(=O)oc2cc(OC(C)C)c(Cl)cc12` showed an inhibition of 23.5%. With `C=CCc1ccc(OCCOc2ccc(F)cc2)c(OC)c1` the inhibition was -4.29%. With `CN(C)S(=O)(=O)Oc1ccc(C(=O)c2ccccc2)cc1` the inhibition was 51.1% (active). In the case of `CCC1CCCCN1C(=O)c1ccc(-c2ccc(F)cc2)s1` (configuration not stated), the inhibition is reported as 94.5% (active). With `C=CCN=c1scc(-c2ccc(Cl)cc2)n1N=Cc1cccnc1` the inhibition was 9.02%. For `C(=Cc1ccccc1)CSc1nnc(-c2c[nH]c3ccccc23)o1`, the inhibition was 19.9%. With `COC(=O)c1c(N)sc2c1CCC(C(C)(C)C)C2` (configuration not stated) the inhibition was -34.2%. In the case of `COc1ccccc1NC(=O)N(Cc1ccsc1)C1CC1`, the inhibition is reported as 16%. `CCOC(=O)c1sc2nc(C)nc(NCC(C)C)c2c1C` showed an inhibition of -22.6%. `CC(C)CCC(C)NC(=O)c1cc(O)cs1` (configuration not stated) showed an inhibition of 37.3%. `COC(=O)c1c(C)[nH]c(C(=O)NC(C)Cc2cccc(Cl)c2)c1C` (configuration not stated) gave an inhibition of 30%. In the case of `CCCc1cc(=O)[nH]c(-n2nc(C)cc2NC(=O)c2ccccc2)n1`, the inhibition is reported as 101% (active). In the case of `NC(=S)NN=Cc1ccc(C2C=CCC2)s1` (configuration not stated), the inhibition is reported as 84.9% (active). With `COc1ccc(C2C=C(c3ccccc3)Nc3nnnn32)cc1` (configuration not stated) the inhibition was 78.5% (active). In the case of `O=C(CSc1nc2ccccc2s1)NCCN1C(=O)SC(=Cc2ccc3c(c2)OCO3)C1=O`, the inhibition is reported as 4.39%. With `COc1ccc2c(c1)OCc1c-2oc2cc(OC)ccc12` the inhibition was 81.8% (active). In the case of `CC(=NNC(N)=S)C1=CC(C)(C)CCC1`, the inhibition is reported as 90.9% (active). `Cc1cc(=O)[nH]c(-n2nc(C3CC3)cc2NC(=O)c2cc3ccccc3o2)n1` gave an inhibition of -20.2%. With `COC1CCN(c2ccc(-c3nc(CCCc4ccccc4)no3)cn2)CC1` the inhibition was 51.1% (active). With `Cc1ccc(CNc2nccn(-c3cc(C)cc(C)c3)c2=O)cc1` the inhibition was 53.9% (active). For `C=C=C/C=C/C=C\Oc1ccc(CO)cc1O/C=C\C=C\C=C=C`, the inhibition was 88.7% (active). With `c1nc(NC2CCCCCC2)c2c3c(sc2n1)CCC3` the inhibition was 68% (active). In the case of `O=S(=O)(c1ccc(Cl)cc1)c1nc(Nc2ccc(F)cc2F)sc1Cl`, the inhibition is reported as 82.6% (active). In the case of `C=CCn1cnnc1SCC(=O)Nc1ccc(Br)c(C)c1`, the inhibition is reported as 101% (active). With `Cn1c(-c2cccc(C(F)(F)F)c2)cc2c(Nc3ccncc3)nccc21` the inhibition was 97.1% (active). In the case of `N[C@@H](C(=O)O)[C@@H](O)[C@H](O)[C@H](O)CO`, the inhibition is reported as -6.84%. For `CCCc1sc(C(=O)Nc2nccs2)cc1CC`, the inhibition was 80.5% (active). `CC(=O)c1ccc(N2CCCC2)cc1OCc1cccc(C)c1` showed an inhibition of 36.7%. `CCN(CC)c1nc2sc(C(=O)NC3(C)CCCC3)cc2s1` gave an inhibition of 32.9%. For `CNC(=O)COc1ccc(-c2ccccc2Cl)cc1`, the inhibition was 72.2% (active). For `COc1ccc(NC(=O)N2CCCC(C(=O)c3sccc3C)C2)cc1OC` (configuration not stated), the inhibition was 23.7%. Work on `Cc1ccc(C)c(COc2cccn3c(CCNC(=O)COCc4ccccc4)cnc23)c1` yielded an inhibition of 33.6%. Work on `O=C(O)COc1ccccc1-c1nc(-c2ccccc2)c(-c2ccccc2)[nH]1` yielded an inhibition of 13.8%. In the case of `O=S(=O)(CCNc1ccc(Br)cc1)c1ccc(Cl)cc1`, the inhibition is reported as 93.3% (active). For `N#CC(=Cc1cccc2ccccc12)c1ccccn1`, the inhibition was 22.6%. With `CCCCc1ccc(N=Cc2nc(/C=C/c3cccc([N+](=O)[O-])c3)oc2O)cc1` the inhibition was 84.9% (active). With `CCCS(=O)(=O)N1CC=C(c2c[nH]c3cc(F)ccc23)CC1` the inhibition was 88.2% (active). For `Cc1cc(C)c(C#N)c(N2CCN(Cc3ccc(Cl)cc3)CC2)n1`, the inhibition was 47.2%. In the case of `O=C(NCCC(=O)N1CCOC(COCc2ccc(F)cc2Cl)C1)OCc1ccccc1` (configuration not stated), the inhibition is reported as 61% (active). For `Fc1ccc(Cn2ncc3c2CN(c2nc4ccccc4s2)C3)cc1`, the inhibition was 32.9%. For `Cc1ccc(-n2c(SCC(=O)N3CCNC3=O)nc3sc4c(c3c2=O)CCC4)c(C)c1`, the inhibition was 91.2% (active). With `O=C(O)c1c(NC(=O)C2CCCCC2)sc2c1CCC2` the inhibition was 79.8% (active). Compound `CCCCSc1nnc2c(n1)OC(C)(CC)Nc1ccccc1-2` (configuration not stated) has an inhibition of -11.3%. For `CCN(CC)c1cc(C)nc(Nc2ccc(NC(=O)c3cccc4ccccc34)cc2)n1`, the inhibition was 93.6% (active). With `CCCC(C)NC(=O)CSc1nnc(Nc2ccc(CC)cc2)s1` (configuration not stated) the inhibition was 84.9% (active). With `Nc1ncc(Cc2ccc(F)c(Cl)c2)s1` the inhibition was -17.6%. With `O=S(=O)(NCc1ccc(Cl)cc1)N1CCCCCC1` the inhibition was 10.6%. Compound `CC(C)(C)n1cccc(/C=N\NC(N)=S)c1=S` has an inhibition of -2.91%. For `Cc1sc2nc(CSC3=NCCS3)[nH]c(=O)c2c1C`, the inhibition was 49%. Compound `FC(F)(F)c1ccc(Cn2ccnc2CNC2CCCCC2)cc1` has an inhibition of 21.3%. In the case of `COc1cc2c(cc1OC)CN(C(=O)CCl)CC2`, the inhibition is reported as 83.7% (active). With `CCCC1CCCN(C(=O)c2cc3ccccc3cc2O)CC1` (configuration not stated) the inhibition was 23.5%. Compound `OC1(c2cccs2)C[N+]2=C(SCC2)N1c1ccccc1` (configuration not stated) has an inhibition of -3.48%. With `O=C(CC(O)(c1ccccc1)C(F)(F)F)N1CCN(Cc2ccc(Cl)cc2)CC1` (configuration not stated) the inhibition was 53.2% (active). In the case of `CON(C)S(=O)(=O)c1cc(C(=O)Nc2cccc(Cl)c2Cl)ccc1Cl`, the inhibition is reported as 22.1%. `C=CCOc1ccc(-c2ccc(C#N)cc2)cc1` gave an inhibition of -10.6%. `c1ccc(-c2cnc(CSc3nnnn3C3CC3)o2)cc1` gave an inhibition of 18.6%. `Cc1[nH]c2ccccc2c1C(c1cccnc1)c1c(C)[nH]c2ccccc12` gave an inhibition of 45.9%. In the case of `Nc1ncc(CN2CCCC(C(=O)Nc3ccc(-c4ccco4)cc3)C2)cn1` (configuration not stated), the inhibition is reported as “inactive”. With `O=C(Nc1ccc(-c2ccccc2)cc1)C1CC=CCC1C(=O)N1CCc2c([nH]c3ccccc23)C1` (configuration not stated) the inhibition was 91% (active). With `COC(=O)c1cc(-c2ccc(C)cc2)on1` the inhibition was 88.9% (active). Compound `CC(C)(C)c1noc(COc2ccc(O)cc2)n1` has an inhibition of 39.8%. `CN(CCOc1ccc(F)cc1)Cc1nc2cc(Cl)ccc2c(=O)[nH]1` showed an inhibition of -0.34%. In the case of `COC(=O)c1cccc(OC(=O)c2cc3c(s2)CCCC3)c1`, the inhibition is reported as 22%. `N#Cc1c(NC(=O)c2ccco2)sc2c1CCCCC2` gave an inhibition of -3.03%. For `COc1ccc(CC(N)c2csc(Nc3nncc4ccccc34)n2)cc1` (configuration not stated), the inhibition was 91.7% (active). In the case of `COc1cccc(C=CC(=O)c2ccc(Cl)c(Cl)c2)c1OC`, the inhibition is reported as 44.5%. For `Cc1ccc(-n2cc(CN(C)Cc3cccnc3)c(-c3ccc(F)cc3)n2)cc1`, the inhibition was 46.4%. For `Cc1ccc(OCc2cc(C(=O)NCCc3ccc(C(F)(F)F)cc3)no2)cn1`, the inhibition was 68.3% (active). For `CN(Cc1nc(COc2ccccc2)no1)CC1Cc2ccccc2O1` (configuration not stated), the inhibition was 53.6% (active). With `COc1cccc(C(=O)Nc2cc(-c3ccco3)nn2-c2nc(C)c(C)c(=O)[nH]2)c1OC` the inhibition was 98.4% (active).
